Tau ThT inhib = qHTS for Inhibitors of Tau Fibril Formation, Thioflavin T Binding. recombinant tau K18 P301L, heparin-induced fibrillization, ThT fluorescence. Potency, µM (series often up to 57.4 µM), without a hit: top-dose activity, negative = inhibition, usual class: inhibitors. AID 1460, 2008. 2.1% of 270,000 active; further: nearly all actives have a fitted effect of over 55% in size
Target sequence (P10636 561-689 P618L limits assumed): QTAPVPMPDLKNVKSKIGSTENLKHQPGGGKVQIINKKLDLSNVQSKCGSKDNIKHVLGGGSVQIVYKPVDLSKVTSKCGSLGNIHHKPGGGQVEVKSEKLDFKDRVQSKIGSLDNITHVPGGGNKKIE
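Fibril formation assay: tau K18 P301L at 15 uM with trace Alexa 594 label, heparin inducer 20 uM, pH 7 sodium acetate buffer, 37 C for 6 hr; endpoint ThT signal.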
HPGD block = qHTS Assay for Inhibitors of HPGD (15-Hydroxyprostaglandin Dehydrogenase); 15-hydroxyprostaglandin dehydrogenase [NAD(+)] (Homo sapiens), P15428; purified HPGD, NADH fluorescence kinetic, PGE2 substrate; Potency, µM, for inactives: top-dose activity change, negative = inhibition, actives largely listed as inhibitors; 4.3% of 150,000 active; AID 894, 2007; active means well fitted inhibition curve with a large enough effect, not every such curve was filed as active; inconclusive means small, poorly fitted or top-dose-only effect, or another doubt; inactive means no such curve, though single readings can be large or run the other way
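NADH formation kinetics: reaction with 30 uM PGE2 and 1 mM NAD+ (final), 20 nM enzyme, Tris-HCl pH 8 with Tween 20, after 15 min compound preincubation at room temperature. Fluorescence change, last versus first of five reads.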
Tau fluor cs = Counterscreen qHTS for Inhibitors of Tau Fibril Formation, Fluorescence Polarization. tau K18 P301L (four-repeat tau fragment) Alexa594 fluorescence, heparin fibrillization. Potency, µM (highest dose often 57.7 µM), without a hit: at the highest dose activity change, negative = decrease. 0.93% of 280,000 active. AID 1463, 2008; further: nearly all actives have a fitted effect of over 55% in size
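Human K18 P301L tau (15 uM unlabeled plus 0.24 uM Alexa 594-labeled, final) in 100 mM sodium acetate pH 7 was mixed with compound and 20 uM heparin and incubated 6 hr at 37 C.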
ALDH1A1 inh = qHTS Assay for Inhibitors of Aldehyde Dehydrogenase 1 (ALDH1A1). Aldehyde dehydrogenase 1A1 (Homo sapiens), P00352. Purified ALDH1A1, NADH fluorescence, propionaldehyde substrate. Potency, µM (series often up to 75.3 µM), for the others: top-dose activity, negative = inhibition, most hits filed as inhibitors. 7.3% of 220,000 active. AID 1030, 2008; active means well fitted inhibition curve with a large enough effect, not every such curve was filed as active; inconclusive means small, poorly fitted or top-dose-only effect, or another doubt; inactive means no such curve, though single readings can be large or run the other way;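 further: plate controls were no enzyme wells and a reference inhibitor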
JMJD2E inh = qHTS Assay for Inhibitors of Human Jumonji Domain Containing 2E (JMJD2E); JMJD2E catalytic domain, FDH-coupled NADH fluorescence (FDH is formaldehyde dehydrogenase); Potency, µM (doses to about 57.1 µM), for inactives: at the top dose activity change, negative = inhibition, most hits filed as inhibitors; 1.6% of 230,000 active; AID 2147, 2009; active means well fitted inhibition curve with a large enough effect, not every such curve was filed as active; inconclusive means small, poorly fitted or top-dose-only effect, or another doubt; inactive means no such curve, though single readings can be large or run the other way;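 further: 0% = wells with enzyme and -100% = buffer wells without enzyme; nearly all actives have a fitted effect of over 50% in size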
Target sequence (B2RXH2 1-337 limits assumed): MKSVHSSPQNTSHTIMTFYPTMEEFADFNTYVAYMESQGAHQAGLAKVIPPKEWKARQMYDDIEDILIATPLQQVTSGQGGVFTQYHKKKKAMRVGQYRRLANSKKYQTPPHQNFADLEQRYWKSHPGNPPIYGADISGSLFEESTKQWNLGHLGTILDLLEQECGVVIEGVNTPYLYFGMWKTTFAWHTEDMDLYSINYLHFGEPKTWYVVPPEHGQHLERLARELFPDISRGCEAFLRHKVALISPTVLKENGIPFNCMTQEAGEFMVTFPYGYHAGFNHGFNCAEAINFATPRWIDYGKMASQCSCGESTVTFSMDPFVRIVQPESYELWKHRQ
Tau FP inhib = qHTS for Inhibitors of Tau Fibril Formation, Fluorescence Polarization; AID 1468, 2008; 0.39% of 280,000 active; Microtubule-associated protein tau (Homo sapiens), P10636; Potency, µM (doses to about 57.7 µM), without a hit: at the top dose activity, negative = inhibition, usual class: inhibitors; K18 P301L tau heparin fibrillization, Alexa594 FP, 6 h; further: nearly all actives have a fitted effect of over 55% in size
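K18 P301L tau (15 uM unlabeled/0.24 uM Alexa 594-labeled, final) + compound + heparin 20 uM final; 100 mM NaOAc pH 7; 6 hr 37 C; ThT 30 uM final added, 1 hr RT; FP ex 555/em 632 nm.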
An asterisk follows results filed as active; ? = inconclusive; . = no result shown; [ ] = another dose, or the depositor's remark. A selection: hits, their analogues and other compounds. The true share with any hit is near 9.9%. Unless noted, the call rests on the fitted dose curve; in most records, active means well fitted curve in the direction sought with a large enough effect; inconclusive means small, poorly fitted or top-dose-only effect, or another doubt; inactive means no such curve, though single readings can be large; an effect the other way counts as inactive or inconclusive. Unless noted, on the % scale 0 is the no-effect control and ±100 the full control effect; potency means the concentration at half of the fitted maximal effect.

SMILES	Tau ThT inhib	HPGD block	Tau fluor cs	ALDH1A1 inh	JMJD2E inh	Tau FP inhib
COc1ccc(N=Cc2[nH]c3ccccc3c2O)cc1	18µM*	.	-27%	13µM*	?	?
Cc1cc(C)c(C#N)c(SCCS(=O)(=O)Cc2ccccc2)n1	-3%	-17%	-2%	6.3µM*	-1%	-3%
COc1ccc(OC)c(CCNC(=O)Cn2ncc3c([nH]c4ccccc43)c2=O)c1	-7%	.	-14%	.	.	?
Cc1nc(N(C)C)c2sc(=S)n(Cc3ccccc3)c2n1	2%	.	-12%	6.3µM*	0%	-2%
N#Cc1cccc(NC(=O)C2CCN(c3ncccn3)CC2)c1	-4%	.	-7%	.	.	2%
Cc1cccc(C(=O)/C=C2/c3ccccc3CC(C)(C)N2C)c1	?	-12%	-17%	-14%	-1%	2%
CC(=O)c1ccc(NS(=O)(=O)c2ccc(N)cc2)cc1	-2%	.	-4%	8%	-1%	-3%
CC(=O)NC(Cc1ccccc1)C(=O)N1CCN(C(=O)c2ccco2)CC1 (stereo not given)	-2%	-13%	4%	10µM*	-2%	0%
O=C(NC1CC1)c1cccc(Nc2ccc(-c3ccc4c(c3)OCCO4)nn2)c1	?	28µM*	?	?	-5%	11%
Cc1ccn2cc(-c3ccc(NS(=O)(=O)c4ccccc4)cc3)nc2c1	1%	22µM*	-12%	-5%	-3%	-6%
CCOC(=O)c1c(/N=C/N(C)C)sc(/C=N/Nc2ccccc2)c1-c1ccccc1	-17%	-6%	?	25µM*	?	?
c1ccc(CCNc2ncnc3c2cnn3-c2ccccc2)cc1	-2%	16µM*	?	?	-27%	-17%
COc1ccc2nc(NC(=O)c3nc(S(=O)(=O)Cc4ccccc4)ncc3Cl)sc2c1	8.9µM*	.	?	.	.	-8%
CCCOc1ccc(CNC(=O)C2CCN(c3nc4ccccc4nc3C(F)(F)F)CC2)cc1	5%	.	-3%	.	.	-9%
COc1cc(C)ccc1OCCSc1nc2ccc(NC(=O)c3cccs3)cc2s1	1%	.	5µM*[quencher]	.	.	10µM*
CC1=CC[C@@]2(CO)COC(c3ccccc3O)C1C2 (stereo not given in full)	-2%	0%	-6%	?	0%	-6%
Cc1ccc(Nc2nc(CSc3nnc(-c4ccc(F)cc4)n3C)cs2)cc1	?	-4%	?	?	-1%	0%
O=c1[nH]c(C2CCCN(S(=O)(=O)c3ccccc3)C2)nc2c1nnn2Cc1ccccc1 (stereo not given)	-10%	14µM*	-15%	10µM*	-8%	2%
O=C(O)CC(CC(=O)Nc1nncs1)c1ccccc1 (stereo not given)	-8%	-10%	-7%	1%	2%	-8%
Cc1ccccc1Oc1nc2c(c(=O)n(C)c(=O)n2C)n1Cc1ccc(Br)cc1	0%	.	2%	.	.	-3%
O=C(c1ccc(Cl)s1)N1CCCC1	-4%	7.9µM*	2%	?	-7%	-1%

Screening data as filed in PubChem.
